Experimental data published in PubChem BioAssay (NCI).
About 83,000 compounds went through this panel and 20% of them were active in at least one assay; those are over-represented in the sample as a whole.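 Negative percent growth values reflect cell death: -40 means 40% of the cells present at the start died, and -100 means all died.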 Unmarked numbers belong to inactive results. Active and inactive are the calls of the source. How the source made its calls: active means growth percent below 10; inactive means the rest.

Assays:
Assay in all cases: NCI-60 one-dose screen, 48 h (100 = growth as untreated, 0 = no growth, -100 = all killed)
Conditions in all cases: 10 µM unless noted
SR leukemia = tested on: SR leukemia
OVCAR-8 ovarian = tested on: OVCAR-8 ovarian
OVCAR-5 ovarian = tested on: OVCAR-5 ovarian
OVCAR-4 ovarian = tested on: OVCAR-4 ovarian
SK-OV-3 ovarian = tested on: SK-OV-3 ovarian
IGROV1 ovarian = tested on: IGROV1 ovarian
OVCAR-3 ovarian = tested on: OVCAR-3 ovarian
HS 578T breast = tested on: HS 578T breast
NCI/ADR-RES ovarian = tested on: NCI/ADR-RES ovarian

Row | SMILES | growth (SR leukemia) | growth (OVCAR-8 ovarian) | growth (OVCAR-5 ovarian) | growth (OVCAR-4 ovarian) | growth (SK-OV-3 ovarian) | growth (IGROV1 ovarian) | growth (OVCAR-3 ovarian) | growth (HS 578T breast) | growth (NCI/ADR-RES ovarian)
1 | O=C(NCCCNc1cc(-c2cn(-c3ccccc3)nc2-c2cccc(O)c2)ccn1)Nc1cc(C(F)(F)F)cc(C(F)(F)F)c1 | 53.9% | 75.7% | 88.8% | 66.9% | 89.3% | 64% | 86.5% | 57.3% | 69.7%
2 | CCN(CC)Cc1c(-c2cccc(OC(F)(F)F)c2)[nH]c2ccc(N3CCCC3)cc2c1=O | 91.4% | 96.2% | 92.5% | 101% | 111% | 79.6% | 104% | 87.3% | 92.5%
3 | C#CCOc1ccc(C(Nc2ccc(OC)cc2)c2nnnn2C2CCCCC2)cc1 (configuration not stated) | 95.6% | 95.2% | 102% | 103% | 118% | 91.6% | 112% | 95.2% | 88.1%
4 | Cc1cc(NS(=O)(=O)c2ccc(-c3cnc(C4CC4)o3)cc2)ccc1I | 32.9% | 46.4% | 54.6% | 59.9% | 66.2% | 36.7% | 8.32% (active) | 40% | 14.3%
5 | CC1=C2C(=C[C@@](C)(COS(N)(=O)=O)[C@@H]2O)C(=O)[C@](C)(O)C12CC2 | 102% | 74.3% | 41.4% | 80.8% | 53.9% | 60.7% | 62.6% | 104% | 63.5%
6 | O=C(Nc1cccc(-c2nc(-c3ccc(NC(=O)c4cccnc4)cc3Cl)no2)c1)Nc1ccc(NC(=O)C2CC2)c(C(F)(F)F)c1 | -14.4% (active) | -16.8% (active) | -65.6% (active) | -74.1% (active) | -48.3% (active) | -55.4% (active) | -74.7% (active) | -31% (active) | 64.1%
7 | COC(=O)Nc1ccc(-c2nc(-c3cccc(O)c3)c(-c3ccnc(Br)c3)[nH]2)cc1 | 32.7% | 35.6% | 92.9% | 45.5% | 79.3% | 65.7% | 50.8% | 27.7% | 76.1%
8 | CCOC(=O)c1c(NCC(=O)Nc2cccc([N+](=O)[O-])c2)sc2c1CCCC2 | 11.7% | -18.2% (active) | -45.6% (active) | -45.2% (active) | -67.3% (active) | -19.6% (active) | -39.7% (active) | -14.8% (active) | -36.7% (active)
9 | CCOC(=O)C1=C(C)Nc2nc3ccccc3n2C1c1cccc(Br)c1 (configuration not stated) | 25.4% | 96% | 97.1% | 88.9% | 93.6% | 77.4% | 40.3% | 79.1% | 59%
10 | CCNC(=O)Oc1ccc(/C(=C(/C)c2ccc(Cl)cc2)c2ccc(OCCN3CCCC3)cc2)cc1 | 23.2% | 87.7% | 90.5% | 88.6% | 106% | 78.1% | 99.8% | 92.8% | 78.7%
11 | O=C(Nc1cccc(Cl)c1)Nc1nc2ccc(-c3cccc4ccccc34)cc2s1 | 90% | 42.9% | 84% | 20.4% | 66.8% | 55.2% | 13.5% | 72.9% | 57.5%
12 | O=C(Nc1ccccc1)Nc1nc2ccc([N+](=O)[O-])cc2s1 | 2.29% (active) | 12.1% | 12.1% | -4.54% (active) | -7.62% (active) | 19.7% | 4.1% (active) | 5.92% (active) | 2.34% (active)
13 | CNC(=O)c1c(NC(=O)c2ccc(F)cc2F)sc2c1CCC(=O)C2 | 1.58% (active) | 13.9% | 0.937% (active) | -40.6% (active) | -4.66% (active) | 22.8% | 0.976% (active) | 24.5% | 5.72% (active)
14 | O=S(=O)(Nc1cc(Cl)c(F)c(Cl)c1)c1ccc(-c2cnc(C3CC3)o2)cc1 | 36% | 44.5% | 48.4% | 58.3% | 72.8% | 43.5% | 15.4% | 30.5% | 26.8%
15 | O=S(=O)(Nc1ccc2c(c1)OC(F)(F)O2)c1ccc(-c2cnc(C3CC3)o2)cc1 | 27.8% | 56.3% | 73.2% | 59.4% | 65.6% | 42.8% | 20.3% | 40.6% | 24.7%
16 | COc1ccc(/C=C/C(=O)c2nnn(-c3ccc(C(=O)O)cc3)c2C)cc1OC | 95.4% | 102% | 97.8% | 107% | 112% | 96.1% | 117% | 102% | 106%
17 | C#C[C@]1(O)CC[C@H]2[C@@H]3CC=C4c5sc(C6CC6)nc5CC[C@]4(C)[C@H]3CC[C@@]21C | 46.5% | 88.3% | 85.7% | 107% | 116% | 97.9% | 89.2% | 68.1% | 84.6%
18 | O=C(Nc1ccc(Cl)cc1)Nc1nc2ccc([N+](=O)[O-])cc2s1 | -24.3% (active) | 6.03% (active) | 18.4% | -4.3% (active) | -12.3% (active) | 14.7% | -26.6% (active) | -15.8% (active) | -6.91% (active)
19 | CCN1C/C(=N\S(=O)(=O)c2ccccc2)N(CC)C1=S | 101% | 99.7% | 103% | 106% | 118% | 107% | 119% | 105% | 99.8%
20 | O=C(Nc1cccc(-c2nc(-c3ccc(NC(=O)c4cccs4)cc3Cl)no2)c1)Nc1ccc(NC(=O)C2CC2)c(C(F)(F)F)c1 | -25.9% (active) | 2.05% (active) | -14.6% (active) | -81.3% (active) | -30.6% (active) | -40.4% (active) | -54.2% (active) | -27.1% (active) | 45.5%
21 | O=S(=O)(Nc1ccc(I)c(Cl)c1)c1ccc(-c2cnc(C3CC3)o2)cc1 | 27.9% | 38.9% | 45.2% | 56.8% | 50.2% | 36.3% | -9.98% (active) | 17.9% | 14.6%
22 | O=c1oc2ccc(-c3ccc(F)cc3F)cc2c(=O)n1-c1ccc(F)c(F)c1 | 27.5% | 8.19% (active) | 12.9% | 9.07% (active) | 6.15% (active) | 15.1% | 5.59% (active) | 1.72% (active) | 3.65% (active)
23 | COc1cc(C2=NN(C(C)=O)C(c3ccc(N4CCOCC4)cc3)C2)cc(OC)c1OC (configuration not stated) | 108% | 101% | 103% | 107% | 97.4% | 98.5% | 120% | 108% | 99.5%
24 | O=C(c1ccc(O)cc1)[C@@H]1[C@@H]2CCCN2[C@@]2(C(=O)N(C(=O)c3ccc(F)cc3)c3ccccc32)[C@H]1c1ccc(F)cc1 | 60.8% | 93.2% | 111% | 91.1% | 104% | 63.1% | – | 105% | 98.8%
25 | C/C(=N\NC(=S)Nc1ccc(Br)cc1)c1cc2ccccc2oc1=O | 0.863% (active) | 5.84% (active) | 41.3% | 28.2% | 26.1% | 24.6% | – | 20.5% | 11.4%
26 | Cc1ccc(-c2cc3nc(C(Cl)Cl)nc(-c4ccccc4)n3n2)cc1 | 85.3% | 92.9% | 103% | 103% | 97.9% | 94.3% | – | 109% | 79.5%
27 | O=C1[C@@H]2Cc3c([nH]c4ccccc34)[C@H](c3c(Cl)cccc3Cl)N2C(=O)CN1C1CCN(Cc2ccccc2)CC1 | 1.57% (active) | 47.7% | 63% | -0.678% (active) | – | 24.6% | – | 28.5% | 18.5%
28 | CC(C)C(=O)Nc1ccc(-c2nc(-c3cccc(O)c3)c(-c3ccnc(Br)c3)[nH]2)cc1 | -3.9% (active) | 49.5% | 84.3% | 43.4% | 54.5% | 59.4% | 56.1% | -12% (active) | 92.3%
